# CYP2C19 activ: cytochrome P450 2C19 (human) activation; AID 1025; P33261; 96,000 tested, under 10 active; activation factor at 5 µM; recombinant CYP2C19, luciferin-H EGE luminescence; stronger effect = higher value; 0 = fully inhibited enzyme, 1 = untreated enzyme;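 active = activation factor of at least 2 at 5 µM in the primary screen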;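 note: 0 = wells with 2.5 mM tranylcypromine and 1 = vehicle-only wells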
# CYP2C9 inhib: blocks human cytochrome P450 2C9 | P11712 | CYP2C9 Supersomes, luciferin-H conversion, luminescence | inhibition, % at 5 µM | 96,000 compounds, 20% hits | AID 777;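 active = blocking of liver enzyme CYP2C9 beyond about 50% at 5 µM, limit read from the data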
# CYP2C19 inh: blocks human cytochrome P450 2C19; 96,000 compounds, 21% hits; inhibition, % at 5 µM; P33261; CYP2C19 Supersomes, luciferin-H EGE luminescence, 30 min;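 active = CYP2C19 inhibition above a set limit at 5 µM in the primary screen, cut at about 50% in these data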;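 note: plate controls were negative control wells for no effect and 2.5 mM tranylcypromine positive control for full effect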
# Cav3 T inh: blocks human Cav3.2 T-type calcium channel. O95180. Cav3.2-expressing cells, Fluo-4 calcium fluorescence FDSS; stronger effect = lower value. B-score at 10 µM. 100,000 compounds, 4% hits. AID 449739;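 active = single-dose well whose peak fluorescence ratio is a statistical outlier from its plate by either plate-standardised score or position-corrected B-score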
# CYP2C9 activ: increases human cytochrome P450 2C9 activity; P11712; recombinant CYP2C9, luciferin-H conversion, luminescence; stronger effect = higher value; factor 1 = untreated enzyme, 0 = blocked; activation factor at 5 µM; 96,000 compounds, 1.4% hits; AID 1024;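 active = activation factor of 2 or more for CYP2C9 at a 5 µM dose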;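 note: 0 = sulfaphenazole-blocked wells and 1 = vehicle-only wells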
# Pyk2 oligo antag: blocks oligomerization of human Pyk2 in cells; Q293 cells, Pyk2 FERM NanoBiT luminescence; stronger effect = lower value; z-score (the deposit names both 25 µM and 10 µM); 99,000 compounds, 0.83% hits;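 active = Z-score of -3 or lower, scaled per plate to the spread of control and sample wells; inactive = z-score above -3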;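 note: negative z-score means lost luminescence so less FERM oligomerization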
# * marks the source's active call; other numbers are inactive results; x = no result shown. An excerpt weighted towards active compounds, which were near 27% of everything screened.
SMILES,CYP2C19 activ,CYP2C9 inhib,CYP2C19 inh,Cav3 T inh,CYP2C9 activ,Pyk2 oligo antag
O=C(Nc1ccccc1C(F)(F)F)C1CC(=O)N(c2ccccc2F)C1 (centres undefined),0.8,12.7,15.8,1.52,0.9,-0.32
C/C=C\C=C\C(=O)Nc1cccc(C2=NOC3(C2)C[C@@H](C(N)=O)N(C(=O)C(c2ccccc2)c2ccccc2)C3)c1 (some centres undefined),x,x,x,-0.0108,x,x
COc1ccc(C2CC(=O)C(C=NCCN3CCOCC3)=C(O)C2)cc1 (centres undefined),x,x,x,-0.518,x,0.19
Cc1cc(C)n(CC(=O)c2ccc(Br)cc2)c(=O)c1C#N,0.9,6.6,12.7,0.494,0.9,0.18
Cc1ccc(S(=O)(=O)NCC(=O)N(CC(=O)NCC2CCCO2)Cc2ccccc2)cc1 (centres undefined),0.7,1.3,30.0,-0.65,1,-0.89
N#CCC(=N)N1CCN(c2ccccc2Cl)CC1,0.7,27.1,30.3,0.262,0.7,0.25
Cc1nnc(SCC(=O)N2CCN(Cc3ccccc3)CC2)s1,0.1,19.3,89.4*,0.895,0.8,-0.28
COc1cc(NS(=O)(=O)c2ccc(NC(=O)COc3ccc(C)cc3C)cc2)nc(OC)n1,1,69.4*,1.0,0.873,0.3,-0.56
CCCc1[nH]nc2c1C(CCC)C(C#N)=C(N)O2 (centres undefined),0.4,6.5,61.7*,0.984,0.9,1.42
COC(=O)CC(NC(=O)c1ccc(C)cc1)c1ccccc1 (centres undefined),0.3,38.7,69.0*,x,0.6,0.25
CC1CN(S(=O)(=O)c2ccccc2)CC(C)O1 (centres undefined),0.7,-0.1,33.9,-0.0121,1,-0.34
CCCn1c(SCC(=O)O)nc2ccccc21,0.9,-19.9,9.2,-2.4,1.2,2.24
COCC(C)NC(=O)CSc1nc(-c2ccccc2)c(-c2ccccc2)o1 (centres undefined),0.4,49.7,58.6*,-2.38,0.5,-1.96
O=C(O)COc1cccc2ccccc12,1,10.7,-0.8,0.77,0.9,0.91
O=S(=O)(c1ccc2c(c1)OCCO2)N1CCC(O)(c2ccc(Cl)cc2)CC1,0,12.1,98.4*,-1.88,0.9,-3.2*
Cc1ccc(NC(=O)C2CCCN(S(=O)(=O)c3cnc[nH]3)C2)c(Br)c1 (centres undefined),0.1,95.0*,92.9*,0.829,0.1,x
CCCCc1nnc(NC(=O)CSc2nc(=O)cc(N)n2-c2cccc(C)c2)s1,1.1,-11.2,-13.8,0.201,1.1,-1.21
N#Cc1nc(COc2ccc(Cl)cc2Cl)oc1N1CCN(c2ccccc2)CC1,0.4,42.4,58.5*,-1.36,0.6,1.37
CCn1c(SCc2ccccc2)nnc1C1CCN(S(=O)(=O)c2ccc(OC)cc2)CC1,0.8,-104.6,19.8,-0.858,2*,1.21
CC(=O)Oc1ccc(CCC(C)OC(C)=O)cc1 (centres undefined),0.9,3.9,10.2,-0.289,1,0.46
Clc1ccc(-c2nc3cnccn3c2Nc2ccc3c(c2)OCO3)cc1,0.1,81.6*,87.4*,-3.11,0.2,x
CC(C)COc1ccc(CNC(=S)N/N=C/c2ccc([N+](=O)[O-])cc2)cc1,0.8,80.0*,18.4,-0.286,0.2,-0.12

# Bioassay records (PubChem)
